{
  "source": "PubChem BioAssay (NCATS)",
  "note": "Results filed as inconclusive are left out. A number with no mark means an inactive call. Activity calls are given as the source filed them. The call rests on the fitted dose curve; in most records, active means well fitted inhibition curve with a large enough effect; inconclusive means small, poorly fitted or top-dose-only effect; inactive means no such curve, though single readings can be large or run the other way. Potency means the concentration at half of the fitted maximal effect.",
  "data": [
    {"assay": "S16 Schwann cell PMP22 intronic element firefly luciferase assay (AID 624032); further: nearly all actives have a fitted effect of over 30% in size", "conditions": "S16 rat Schwann cells, PMP22 element FLuc, 24 h; series mostly up to 57.5 µM; activity change, negative = inhibition: at the top concentration", "description": "Charcot-Marie-Tooth-Association [CMTA]\nNational Center for Advancing Translational Sciences [NCATS]\nCharcot-Marie-Tooth (CMT) disease was first characterized by Jean-Martin Charcot and Pierre Marie in France and, independently, by Howard Henry Tooth in England in 1886. CMT is one of the most common inherited neurological diseases, affecting approximately 1 in 2,500 Americans. […] The most prevalent type of CMT is known as CMT1A and caused by a duplication of the PMP22 gene which leads to over-expression of this protein. PMP22 is a glycosylated intrinsic membrane protein accounting for 2-5% of the myelin protein content, and its over-expression results in demyelination and subsequently axonal loss.\nA pair of cellular transcription-based assays was developed in the S16 rat Schwann cell lines (Hai, M., et al., 2002) stably transfected with orthogonal reporters - firefly luciferase (Fluc) and beta-lactamase (beta-Lac) - whose expression is driven by an intronic regulatory element of the PMP22 gene (Jones, E.A., et al., 2011) to recapitulate endogenous expression of PMP22. The current assay employs Fluc to report on PMP22 expression. A comprehensive library of approved drugs, the NCGC Pharmaceutical Collection (Huang, R., et al., 2011), was screened in the cross-validating platform of the orthogonal reporter assays to identify drug modulators inhibitory towards PMP22 expression.\nA set of counter-screens was devised to address non-specific activity of the library. An ATP-dependent CellTiter-Glo assay (developed by Promega Corp) was utilized to control cell viability. In addition, biochemical Fluc enzyme assay was performed to assess direct inhibition of the Fluc enzymatic activity.\nHai, M., Muja, N., DeVries, G.H., Quarles, R.H. and Patel, P.I. Comparative analysis of Schwann cell lines as model systems for myelin gene transcription studies. J Neurosci Res, 2002. 69(4): pp 497-508\nHuang, R., Southall, N., Wang, Y., Yasgar A., Shinn P., Jadhav, A. , Nguyen, D.-T. and Austin, C.P., The NCGC pharmaceutical collection: a comprehensive resource of clinically approved drugs enabling repurposing and chemical genomics. Sci Transl Med, 2011. 3(80): p. 80ps16.\nS16 Schwann cell PMP22 intronic element firefly luciferase assay\nThe FLuc-expressing S16 cells were seeded in white solid 1536-well plates at between 500-750 cells/4uL in DMEM medium containing 10% FBS, w/o phenol red. After overnight incubation at 37 degree Celsius/5% C02, 23 nL of compounds or DMSO were delivered to each well using a pin tool, followed by 24h-incubation at 37 degree Celsius/5% C02. Then 4 uL ONE-Glo luminescent substrate mix (Promega) was added to each well. Luminescence was measured on a ViewLux plate reader (Perkin Elmer). The % activity was determined by normalizing to the average readings of PTC124 (a positive control) - treated cells relative to DMSO-treated cells (0% Activity). The concentration-effect curves were then classified based on curve quality (r2), response magnitude and degree of measured activity.", "values": [
      {"smiles": "O=C(Oc1cccc2cccnc12)c1ccccc1", "Potency": "9.07 µM (active)"},
      {"smiles": "C[N+](C)(C)CCOC(=O)C(O)(c1ccccc1)c1ccccc1", "activity change, negative = inhibition": "6.5%"},
      {"smiles": "CCCCCCCCC(=O)NCc1ccc(O)c(OC)c1", "activity change, negative = inhibition": "1.41%"},
      {"smiles": "Cc1cccc(C)c1NC(=O)CN1CCCC1", "Potency": "8.09 µM (active)"},
      {"smiles": "Clc1ccc2c(c1)CCc1cccnc1C2=C1CCNCC1", "Potency": "28.7 µM (active)"},
      {"smiles": "CCN(Cc1ccc(Cl)nc1)/C(=C/[N+](=O)[O-])NC", "activity change, negative = inhibition": "-8.52%"},
      {"smiles": "CC(C)(O)C(Cl)(Cl)Cl", "activity change, negative = inhibition": "-11.7%"},
      {"smiles": "CCC1(c2ccccc2)CCC(=O)NC1=O", "note": "(stereo not given)", "activity change, negative = inhibition": "15.9%"},
      {"smiles": "O=c1cc(CO)occ1O", "Potency": "16.1 µM (active)"},
      {"smiles": "CNC(=O)NC(O)C(Cl)(Cl)Cl", "note": "(stereo not given)", "activity change, negative = inhibition": "26.5%"},
      {"smiles": "NC(=O)NNc1ccccc1", "Potency": "inactive"},
      {"smiles": "CCC(=O)O[C@H]1CC[C@H]2[C@@H]3CCC4=CC(=O)CC[C@]4(C)[C@H]3CC[C@]12C", "activity change, negative = inhibition": "-19.1% [at 25.7 µM]"},
      {"smiles": "CC1CCc2cc(F)cc3c(=O)c(C(=O)O)cn1c23", "note": "(stereo not given)", "activity change, negative = inhibition": "37.7%"},
      {"smiles": "CN1CCN(c2cc3c(nn2)Oc2ccccc2N3C)CC1", "activity change, negative = inhibition": "108%"},
      {"smiles": "CCNc1nc(Cl)nc(NCC)n1", "activity change, negative = inhibition": "-6.62%"},
      {"smiles": "CC(C)[N+](C)(CCC(C(N)=O)(c1ccccc1)c1ccccc1)C(C)C", "activity change, negative = inhibition": "11% [at 25.7 µM]"},
      {"smiles": "COC(=O)C1=C(C)NC(C)=C(C(=O)OC)C1c1ccccc1[N+](=O)[O-]", "Potency": "18.1 µM (active)"},
      {"smiles": "COc1ccc(CN2CCNCC2)c(OC)c1OC", "activity change, negative = inhibition": "-12% [at 25.7 µM]"},
      {"smiles": "O=c1n(Cl)c(=O)n(Cl)c(=O)n1Cl", "activity change, negative = inhibition": "-13.1%"},
      {"smiles": "Oc1c(Br)cc(Br)cc1Br", "activity change, negative = inhibition": "-1.89%"},
      {"smiles": "NC(=O)OCCCc1ccccc1", "activity change, negative = inhibition": "-9.78%"},
      {"smiles": "Oc1ccc2[nH]cc(CCCCN3CC=C(c4ccccc4)CC3)c2c1", "Potency": "9.07 µM (active)"},
      {"smiles": "C[N+]1(CCC(C(N)=O)(c2ccccc2)c2ccccc2)CCCCC1", "activity change, negative = inhibition": "-24.1%"},
      {"smiles": "C[C@]12C=CC(=O)C=C1CC[C@@H]1[C@@H]2CC[C@@]2(C)[C@H]1CC[C@]2(C)O", "activity change, negative = inhibition": "-16.4%"},
      {"smiles": "Cc1ccc(N=CN(C)C=Nc2ccc(C)cc2C)c(C)c1", "activity change, negative = inhibition": "-0.894%"},
      {"smiles": "Cc1c(Cl)c(=O)oc2cc(OP(=O)(OCCCl)OCCCl)ccc12", "Potency": "12.8 µM (active)"},
      {"smiles": "CC(C)(C)C(=O)C(Oc1ccc(Cl)cc1)n1ccnc1", "note": "(stereo not given)", "Potency": "2.03 µM (active)"},
      {"smiles": "C[C@]12Cc3nonc3C[C@@H]1CC[C@@H]1[C@@H]2CC[C@@]2(C)[C@H]1CC[C@]2(C)O", "Potency": "14.4 µM (active)"},
      {"smiles": "C[C@]12CC[C@H]3[C@@H](CC=C4C[C@@H](O)CC[C@@]43C)[C@@H]1CC[C@@H]2O", "activity change, negative = inhibition": "-32.3%"},
      {"smiles": "NC(N)=NN=C(/C=C/c1ccc([N+](=O)[O-])o1)/C=C/c1ccc([N+](=O)[O-])o1", "Potency": "7.21 µM (active)"},
      {"smiles": "C[C@H]1C(=O)O[C@@H]2CCN3CC=C(COC(=O)[C@](C)(O)[C@]1(C)O)[C@H]23", "activity change, negative = inhibition": "-7.74%"},
      {"smiles": "CN1CCc2cc(Cl)c(O)cc2[C@H]2c3ccccc3CC[C@@H]21", "activity change, negative = inhibition": "-1.59%"},
      {"smiles": "CC(C)(C)OC(=O)c1ncn2c1[C@@H]1CCCN1C(=O)c1c(Br)cccc1-2", "activity change, negative = inhibition": "-4.09%"},
      {"smiles": "CC[C@]1(O)CC[C@H]2[C@@H]3CCC4=CCCC[C@@H]4[C@H]3CC[C@@]21C", "Potency": "9.07 µM (active)"},
      {"smiles": "CCCCCCCCCCCC[N+](C)(C)CCOc1ccccc1", "Potency": "25.6 µM (active)"},
      {"smiles": "OC(c1ccccc1)(c1ccccc1)C1CCNCC1", "activity change, negative = inhibition": "13.5% [at 25.7 µM]"},
      {"smiles": "CC(Cc1ccccc1)NCc1ccccc1Cl", "note": "(stereo not given)", "activity change, negative = inhibition": "16.4%"},
      {"smiles": "COC(=O)C1=CCCN(C)C1", "activity change, negative = inhibition": "46.3%"},
      {"smiles": "Clc1ccc(CO/N=C(\\Cn2ccnc2)c2ccc(Cl)cc2Cl)c(Cl)c1", "Potency": "32.2 µM (active)"},
      {"smiles": "O=C(Nc1ccc(Cl)cc1)Nc1ccc(Cl)c(Cl)c1", "activity change, negative = inhibition": "57.7%"}
    ]}
  ]
}
